A selection: hits, their analogues and other compounds. The true share with any hit is near 19%.
KB-V1 cytotox: qHTS assay for MDR1-selective chemotherapeutics: Primary screen using the drug-selected MDR subline cells KB-V1 | KB-V1 MDR cells viability, CellTiter-Glo, 72 h | Potency, µM (doses to about 46.1 µM), usual class: cytotoxic | actives 3.4% (n = 400,000) | AID 1347076, 2019; note: nearly all actives have a fitted effect of over 60% in size
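Following 72 h at 37 degrees C with compound, KB-V1 cell viability was read by CellTiter-Glo luminescence, medium being phenol-red-free DMEM plus 10% FBS; concentration-response parameters came from normalized, curve-fitted qHTS data.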
KB-3-1 tox: qHTS assay for MDR1-selective chemotherapeutics: Primary screen using the parental adenocarcinoma cell KB-3-1; KB-3-1 viability, CellTiter-Glo ATP luminescence, 72 h; Potency, µM (top dose mostly 46.1 µM), most hits filed as cytotoxic; actives 1.4% (n = 400,000); AID 1347075, 2019; note: nearly all actives have a fitted effect of over 60% in size
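Parental KB-3-1 adenocarcinoma cells in phenol-red-free DMEM with 10% FBS were pin-treated with compounds at several concentrations, incubated 72 h at 37 °C, and viability read by CellTiter-Glo luminescence; concentration-effect curves were fitted after normalization.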
HT1080 IDH1KD tx: qHTS for induction of synthetic lethality in tumor cells producing 2HG: qHTS for the HT-1080-IDH1KD cell line; AID 686971, 2013; Potency, µM (doses to about 46.1 µM), for inactives: at the highest dose activity, negative = toxicity, most hits filed as cytotoxic; HT-1080 IDH1 knockdown viability, ATP luminescence, 48 h; actives 2% (n = 360,000);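 note: 0% = DMSO wells and -100% = cell-free medium wells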
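Using the IDH1-knockdown HT-1080 line run in the same batch and compound series as the NT line, viability after 48 h at 37 °C was determined by CellTiter-Glo luminescence and expressed as % activity.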
TDP1 cell noCPT: qHTS for Inhibitors of human tyrosyl-DNA phosphodiesterase 1 (TDP1): qHTS in cells in absence of CPT. DT40 Tdp1-/- hTDP1 cells, no CPT, ATP luminescence, 48 h. Potency, µM (top dose mostly 46.2 µM), for the others: at the highest dose activity change, negative = growth inhibition, most hits filed as inhibitors. actives 15% (n = 420,000). AID 686978, 2013; note: nearly all actives have a fitted effect of over 55% in size
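Cells were dispensed at 400 per well, compounds added by pin tool, plates incubated ≥48 hr at 37 °C, then CellTiter-Glo added for 30 min at room temperature before luminescence reading. Line: DT40 Tdp1-/- complemented with hTDP1; camptothecin omitted.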
DT40 TDP1 CPT: qHTS for Inhibitors of human tyrosyl-DNA phosphodiesterase 1 (TDP1): qHTS in cells in presence of CPT | actives 12% (n = 420,000) | chicken DT40 Tdp1-/-;hTDP1 cells + 20 nM CPT, ATP luminescence, 48 h | AID 686979, 2013 | Potency, µM (doses to about 46.2 µM), for the others: top-dose activity change, negative = growth inhibition, hits mostly inhibitors; note: nearly all actives have a fitted effect of over 55% in size
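Chicken DT40 Tdp1-/- cells stably complemented with human TDP1 were seeded at 400 cells/well in medium containing 20 nM camptothecin, exposed to pin-transferred compounds, and grown at 37 °C for at least 48 hr. Viability was read as ATP luminescence.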
HT1080NT lethal: qHTS for induction of synthetic lethality in tumor cells producing 2HG: qHTS for the HT-1080-NT fibrosarcoma cell line; HT-1080-NT fibrosarcoma viability, CellTiter-Glo ATP luminescence, 48 h; Potency, µM (doses to about 46.1 µM), for the others: at the highest dose activity, negative = less viability, usual class: cytotoxic; actives 1.6% (n = 360,000);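 note: NT is the 2HG producing partner of a matched IDH1 knockdown line; 0% = DMSO-treated cells and -100% = media-only wells without cells; nearly all actives have a fitted effect of over 55% in size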
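Viability of the 2HG-overproducing fibrosarcoma line after 48 hours of compound exposure at 37 degrees C was determined by luminescence with CellTiter-Glo, and concentration-effect curves were then fitted and categorized.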
Active calls of the source: *; i = inactive; ? = inconclusive; nt = no result shown; [ ] = remark or other dose. Calls come from the whole dose curve; as a rule, active = well fitted curve in the direction sought with a large enough effect; inconclusive = small, poorly fitted or top-dose-only effect, or another doubt; inactive = no such curve, though single readings can be large; an effect the other way counts as inactive or inconclusive. Unless noted, % is set by controls: 0 for no effect and ±100 for the full control effect; potency is the fitted concentration of half-maximal effect.

SMILES	KB-V1 cytotox	KB-3-1 tox	HT1080 IDH1KD tx	TDP1 cell noCPT	DT40 TDP1 CPT	HT1080NT lethal
O=C(Nc1ccccc1-c1nnc(SCc2ccccc2)o1)c1ccccc1	15µM*	i	4%	?	?	-4%
O=C(c1cc(=O)c2ccccc2o1)N1CCCc2ccccc21	i	i	-3%	5%	2%	-12%
O=C(Cn1c2[n+](c3ccc(C(F)(F)F)cc31)CCCCC2)c1ccc2c(c1)OCCO2	i	?	-5%	21µM*	?	-1%
O=C(CNC(=O)c1ccccc1)OCC(=O)c1cccs1	i	i	11%	-9%	-7%	21%
Cc1ccc(C(C)n2cc(C(=O)NCc3cccnc3)nn2)cc1 (configuration not stated)	15µM*	i	0%	-26%	-29%	-9%
CCN1C(=O)CC(SC2CC(=O)N(CC)C2=O)C1=O (configuration not stated)	?	i	3%	8.2µM*	3.7µM*	2%
CNC(=O)C1CCC(Cn2c(=O)c3sccc3n(CC(=O)N3CCCC3)c2=O)CC1 (configuration not stated)	i	i	nt	-9%	-13%	nt
COc1ccc(O)c(/C=c2/sc3nc4cc(C)c(C)cc4n3c2=O)c1	18µM*	?	?	16µM*	16µM*	?
Fc1ccc(CNc2nc(-c3ccc(Cl)cc3)cc(C(F)(F)F)n2)cc1	i	?	nt	18µM*	23µM*	nt
CCOc1ccc(NC(=O)CSc2nc3ccccc3nc2N2CC(C)OC(C)C2)cc1 (configuration not stated)	i	i	7%	10µM*	23µM*	22%
COc1cc(/C=C2\SC(=O)N(CCNC(=O)c3c(C)noc3C)C2=O)cc(OC)c1OC	i	i	-3%	16µM*	?	-3%
COc1ccc(OC)c(Nc2sc(C(=O)c3ccccc3)c(N)c2S(=O)(=O)c2ccccc2)c1	i	i	nt	?	-5%	nt
Cc1ccc(OCC(=O)Nc2ccc3c(c2)nc(CCN2CCN(c4ccccn4)CC2)n3C)cc1	i	i	21µM*	21µM*	23µM*	21µM*
CCc1nc2ccc(C(=O)NCCCn3ccnc3)cn2c1N(C)C(=O)C1CCCCC1	i	i	9%	-10%	-7%	22%
COc1ccc(CN(C(C)=O)c2cccc(C)c2C)cc1	?	?	?	?	?	16µM*
CSc1nc(N)nc2c1ncn2CC(=O)NCc1ccc2[nH]ccc2c1	i	i	-1%	?	?	-2%
COc1cc(CNC(C)c2ccccc2)cc(Br)c1OCc1ccccc1 (configuration not stated)	?	?	?	9.2µM*	-94%	16µM*
Cc1ccc2c(c1)c1nc3ccccc3nc1n2CCN1CCOCC1	21µM*	i	-15%	18µM*	?	-13%
COc1cccc(C(C)(O)c2nc(-c3ccc(N(C)C)cc3)cs2)c1 (configuration not stated)	i	?	?	21µM*	18µM*	?
O=S(=O)(c1ccc(Cl)cc1)N1CN(CC2CCCO2)c2nc3ccccc3nc21 (configuration not stated)	i	i	-4%	-17%	?	-9%
CCCc1ccc(C2Sc3ccccc3NC3=C2C(=O)c2ccccc23)cc1 (configuration not stated)	i	?	nt	15µM*	?	nt
CN(C)S(=O)(=O)c1cccc(N=C2SCCN2Cc2ccccc2)c1	i	i	-14%	21µM*	?	-19%
O=S(=O)(O)c1cc(O)c(N=Nc2ccc(O)cc2O)c2ccccc12	i	?	?	?	?	?
CCCCn1c(SCC(=O)NC2CC(C)(C)NC(C)(C)C2)nc2cc(S(N)(=O)=O)ccc21	i	i	10%	18%	5%	8%
O=C(NNc1ccccc1F)C1CCC1	?	i	-28%	-17%	5%	-17%
SMILES	KB-V1 cytotox	KB-3-1 tox	HT1080 IDH1KD tx	TDP1 cell noCPT	DT40 TDP1 CPT	HT1080NT lethal
O=C(CNC(=O)c1cccc(-n2cccc2)c1)Nc1ccccc1Br	i	i	3%	-31%	-19%	3%
CC1CCN(S(=O)(=O)c2ccc3c(c2)oc(=O)n3CC(=O)NCc2ccc3c(c2)OCO3)CC1	i	?	1%	?	?	0%
COc1ccc(OC)c(C2C(C(=O)Nc3ccc(C)cc3)=C(C)Nc3nnnn32)c1 (configuration not stated)	i	i	nt	nt	nt	nt
CC(Sc1nc(N)cc(=O)[nH]1)C(=O)Nc1sc2c(c1C#N)CCCC2 (configuration not stated)	?	?	?	2.3µM*	2.3µM*	-24%
CCN(CC)C(=O)CSc1nnc(-c2ccccc2)c(-c2ccccc2)n1	3.3µM*	i	17%	?	1%	11%
CCOC(=O)c1nc2sc3c(c2c(=O)n1C(C)C(=O)OCC)CCCC3 (configuration not stated)	i	i	14%	?	10µM*	-1%

Assay outcomes as filed in PubChem.
